Assay results: PubChem BioAssay AID1159580 (chemical genetic matrix, 2015)
“And” between values parts separate entries of the source, which are not always exact repeats. Equal values may be shown once. The whole screen tested about 5,500 compounds, of which about 2,000 (36%) were called active. About 18% were inconclusive and are not listed. Cut-off read from the data, not from the text of the source: active = normalized growth mostly below about 0.91 (no sharp cut-off); inconclusive = no clear call, values can overlap the other calls; inactive = mostly above about 0.92. The list shows a part of the results.

Test: chemical genetic growth profiling, strain panel (AID 1159580);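 note: tested at 20 µM; growth read once vehicle control cultures reached saturation at 30 °C; 1 = growth at the plate median or of vehicle wells; lower values mean less growth of the strain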
Conditions: S. cerevisiae deletion strains, growth OD

Measured: normalized growth

CN1CCCN=C1COC(=O)C(O)(c1ccccc1)C1CCCCC1 (stereo unspecified)
inactive: locus YAL013W, strain DEP1, hits give low values 1.01 | locus YAL021C, strain ccr4, hits give low values 1 | locus YAL026C, strain drs2, hits give low values 0.993 | locus YAL030W, strain snc1, hits give low values 0.996 | locus YBL061C, strain skt5, hits give low values 0.987 | locus YBR009C, strain hhf1, hits give low values 0.994 | locus YBR021W, strain FUR4, hits give low values 1.03 | locus YBR023C, strain chs3, hits give low values 0.987 | locus YBR171W, strain sec66, hits give low values 0.993 | locus YBR229C, strain ROT2, hits give low values 1.01 | locus YBR231C, strain swc5, hits give low values 1 | locus YBR279W, strain paf1, hits give low values 0.993 | locus YCL011C, strain gbp2, hits give low values 1 | locus YCL016C, strain dcc1, hits give low values 0.991 | locus YCL029C, strain bik1, hits give low values 0.99 | locus YCL061C, strain MRC1, hits give low values 0.994 | locus YCL069W, strain vba3, hits give low values 0.997 | locus YCR088W, strain abp1, hits give low values 0.997 | locus YDL005C, strain med2, hits give low values 0.98 | locus YDL035C, strain GPR1, hits give low values 1 | locus YDL040C, strain nat1, hits give low values 0.998 | locus YDL074C, strain BRE1, hits give low values 1.01 | locus YDL101C, strain DUN1, hits give low values 1.01 | locus YDL134C, strain PPH21, hits give low values 1.02 | locus YDL185W, strain tfp1, hits give low values 1 | locus YDL192W, strain arf1, hits give low values 0.999 | locus YDR001C, strain nth1, hits give low values 0.995 | locus YDR069C, strain doa4, hits give low values 0.99 | locus YDR101C, strain arx1, hits give low values 0.968 | locus YDR137W, strain rgp1, hits give low values 0.99 | locus YDR150W, strain NUM1, hits give low values 1.01 | locus YDR159W, strain sac3, hits give low values 1 | locus YDR162C, strain NBP2, hits give low values 1 | locus YDR195W, strain ref2 0.993 | locus YDR297W, strain sur2, hits give low values 1 | locus YDR318W, strain mcm21, hits give low values 0.983 | locus YDR334W, strain swr1, hits give low values 0.989 | locus YDR335W, strain msn5, hits give low values 0.997 | locus YDR388W, hits give low values 0.989 | locus YDR392W, strain spt3, hits give low values 1 | locus YDR502C, strain sam2, hits give low values 0.994 | locus YEL003W, strain gim4, hits give low values 0.997 | locus YEL037C, strain rad23, hits give low values 0.991 | locus YEL061C, strain CIN8 (second series), hits give low values 0.999 | locus YEL061C, strain CIN8, hits give low values 1.01 | locus YER015W, strain faa2, hits give low values 0.978 | locus YER016W, strain bim1, hits give low values 0.994 | locus YER110C, hits give low values 0.991 | locus YER111C, strain swi4, hits give low values 0.995 | locus YER155C, strain BEM2 (second series), hits give low values 1.01 | locus YER155C, strain BEM2, hits give low values 1.03 | locus YER167W, strain BCK2, hits give low values 1.01 | locus YFR010W, strain ubp6, hits give low values 1.01 | locus YGL078C, strain dbp3, hits give low values 0.987 | locus YGL086W, strain mad1, hits give low values 0.992 | locus YGL167C, strain pmr1, hits give low values 0.987 | locus YGL173C, strain kem1, hits give low values 0.987 | locus YGL227W, strain vid30, hits give low values 0.993 | locus YGL240W, strain doc1, hits give low values 1 | locus YGL248W, strain PDE1, hits give low values 1.01 | locus YGL253W, strain hxk2, hits give low values 0.998 | locus YGR078C, strain PAC10, hits give low values 0.991 | locus YGR135W, strain pre9, hits give low values 0.978 | locus YGR229C, strain SMI1, hits give low values 0.99 | locus YGR252W, strain gcn5, hits give low values 1.05 | locus YHR013C, strain ard1, hits give low values 0.981 | locus YHR027C, strain rpn1, hits give low values 0.991 | locus YHR030C, strain SLT2, hits give low values 1.01 and 0.997 | locus YHR079C, strain IRE1 (second series), hits give low values 0.988 | locus YHR079C, strain IRE1, hits give low values 1.01 | locus YHR094C, strain hxt1, hits give low values 0.985 | locus YHR129C, strain ARP1, hits give low values 1.02 | locus YHR142W, strain chs7, hits give low values 0.998 | locus YHR200W, strain rpn10, hits give low values 0.993 | locus YIL066C, strain RNR3, hits give low values 1 | locus YIL073C, strain SPO22, hits give low values 0.999 | locus YIL125W, strain kgd1, hits give low values 0.998 | locus YIR030C, strain dcg1, hits give low values 0.985 | locus YJL092W, strain hpr5, hits give low values 0.997 | locus YJL095W, strain BCK1 (second series), hits give low values 0.998 | locus YJL095W, strain BCK1, hits give low values 1 and 1.01 | locus YJL115W, strain asf1, hits give low values 0.986 | locus YJL129C, strain trk1, hits give low values 1.02 | locus YJL134W, strain LCB3, hits give low values 1.01 | locus YJL154C, strain vps35, hits give low values 0.996 | locus YJL166W, strain qcr8, hits give low values 0.99 | locus YJL168C, strain set2, hits give low values 0.992 | locus YJL187C, strain SWE1 (second series), hits give low values 1.01 | locus YJL187C, strain SWE1, hits give low values 0.999 | locus YJR043C, strain POL32, hits give low values 1 | locus YJR066W, strain TOR1, hits give low values 0.952
